# Screening results from PubChem.
# Hits are enriched below; roughly 10% of the tested compounds scored in any of these assays.
# JMJD2A Tudor: qHTS Assay for Inhibitors of JMJD2A-Tudor Domain. AlphaScreen JMJD2A-Tudor / H3K4me3 peptide binding. AID 504339, 2011. actives 4.4% (n = 390,000). Lysine-specific demethylase 4A (Homo sapiens), O75164. Potency, µM (titrated, usually from 114 µM), for the others: at the highest dose activity change, negative = inhibition, usual class: inhibitors; also: potency is read from the fitted curve at half-maximal effect; % is scaled to controls: 0 for no effect and ±100 for the full control effect; nearly all actives have a fitted effect of over 50% in size
# CtBP-E1A inh: qHTS Assay for Inhibitors of the CtBP/E1A Interaction. CtBP / adenovirus E1A interaction (AlphaScreen). AlphaScreen GST-E1A/His-CtBP binding, 1536-well; stronger effect = lower value. activity change, % (concentration not given with the values). actives 0.49% (n = 340,000). AID 651724, 2012; in the data active = activity change below about -65%; inconclusive = mostly about -30% to -63%; also: % is scaled to controls: 0 for no effect and ±100 for the full control effect
#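 In 5 uL wells, 23 nL compound meets equimolar GST-E1A and His-CtBP (5X stock 125 nM each) for 2 h, 37 °C. Beads (5X, 50 ug/mL) then 1 h, 37 °C, dark.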
# Six1-Eya2 inh: qHTS Assay for Inhibitors of the Six1/Eya2 Interaction; Homeobox protein SIX1 (Homo sapiens) + Protein phosphatase EYA2 (Homo sapiens), …; AlphaScreen GST-Six1/His-Eya2 binding, biochemical; stronger effect = lower value; activity change, % (no concentration beside the values); actives 0.56% (n = 360,000); AID 651725, 2012; in the data active = activity change below about -65%; inconclusive = mostly about -30% to -63%; also: % is scaled to controls: 0 for no effect and ±100 for the full control effect
#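 AlphaScreen with GST-Six1 and His-Eya2 (5X mix: 250 nM and 500 nM), glutathione donor and nickel acceptor beads; buffer 50 mM Tris pH 8.0, 300 mM NaCl, 1 mM TCEP; 1 h at 37 C in the dark.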
# G9a inh: qHTS Assay for Inhibitors of Histone Lysine Methyltransferase G9a; Histone-lysine N-methyltransferase EHMT2 (Homo sapiens), Q96KQ7; actives 8.8% (n = 350,000); Potency, µM (highest dose often 102 µM), without a hit: at the highest dose activity, negative = inhibition, hits mostly inhibitors; G9a H3K9 monomethylation, AlphaScreen, 2 h; also: potency is read from the fitted curve at half-maximal effect; % is scaled to controls: 0 for no effect and ±100 for the full control effect; nearly all actives have a fitted effect of over 75% in size
#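 Methyltransferase reactions run at room temperature for 2 h (20 nM enzyme, 500 nM biotin-H3K9 peptide, 20 uM SAM) after a 15 min compound preincubation; product detected by AlphaScreen beads and anti-H3K9me1 antibody.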
# BAZ2B block: qHTS Assay for Inhibitors of BAZ2B. AlphaScreen BAZ2B-H3K14Ac peptide displacement. actives 4.4% (n = 360,000). Bromodomain adjacent to zinc finger domain protein 2B (Homo sapiens), Q9UIF8. Potency, µM (series often up to 114 µM), inactives show top-dose activity change, negative = inhibition, hits mostly inhibitors; also: potency is read from the fitted curve at half-maximal effect; % is scaled to controls: 0 for no effect and ±100 for the full control effect; nearly all actives have a fitted effect of over 60% in size
#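 BAZ2B 50 nM plus b-H3(5-23)K14Ac 50 nM, PBS pH 7.4/0.01% Tween-20, 30 min RT; compound added (max 110 uM), 30 min RT; streptavidin donor/Ni-chelate acceptor beads 10 ug/mL final, 20 min dark; AlphaScreen read.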
# HP1b binding inh: HTS for Inhibitors of HP1-beta Chromodomain Interactions with Methylated Histone Tails; Chromobox protein homolog 1 (Homo sapiens), P83916; AlphaScreen HP1-beta / biotin-H3K9me3 peptide binding; Potency, µM (highest dose often 114 µM), inactives show top-dose activity change, negative = inhibition, most hits filed as inhibitors; actives 0.56% (n = 390,000); AID 540317, 2011; also: potency is read from the fitted curve at half-maximal effect; nearly all actives have a fitted effect of over 70% in size
#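 Compound inhibition of the preformed complex between 50 nM HP1-beta and 50 nM biotinylated H3K9me3 peptide was read by AlphaScreen. Buffer was PBS pH 7.4 with 0.01% Tween-20. Incubations ran 30 min at room temperature, with 10 ug/mL donor/acceptor beads.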
# An asterisk follows results filed as active; ? = inconclusive; . = not tested or not shown; [ ] = remark or other dose. Unless noted, calls follow the shape of the dose curve; as a rule, active = well fitted inhibition curve with a large enough effect; inconclusive = small, poorly fitted or top-dose-only effect; inactive = no such curve, though single readings can be large or run the other way.
SMILES,JMJD2A Tudor,CtBP-E1A inh,Six1-Eya2 inh,G9a inh,BAZ2B block,HP1b binding inh
Oc1cc2c(cc1C(c1ccc(Br)cc1)N1CCCC1)OCO2 (stereo not drawn),7.9µM*,-19,-24,1.6µM*,40µM*,16µM*
CC(C)(C)NC(=O)CN(C(=O)CS(=O)CC(=O)Nc1ccc(F)cc1)c1cccc(F)c1 (stereo not drawn),5%,10,-4,8%,-2%,52%
Cc1ccc(S(=O)(=O)N2CCN(C(=O)c3ccc4ccccc4n3)CC2)c(C)c1,35µM*,-1,0,2%[2.33 µM],50µM*,8%
O=C(CN1CCN(C2CCCCC2)CC1)c1c[nH]c2ccccc12,-29%,-1,0,?,?,46%
CCOCCCNC(=O)C(NC(=O)c1ccccn1)c1ccc(C)cc1 (stereo not drawn),-15%,2,2,?,-6%,9%
CCCN1CNc2c(c(=O)[nH]c(=S)n2CCc2cccc(Cl)c2)C1,-13%,.,.,.,.,28%
CCCN(CCC)CCCNC(=O)c1nn(C)c2c1CS(=O)(=O)c1ccccc1-2,-5%,.,.,-44%[59 µM],-16%,17%
O=C1NNC(c2ccccc2)=N/C1=C\c1ccccc1Cl,-32%,10,-15,.,-18%,19%
Cc1ccc(C2C=C(c3ccccc3)Nc3nc(NS(C)(=O)=O)nn32)cc1 (stereo not drawn),-5%,.,.,20µM*,0%,22%
COc1ccccc1-c1nc(C#N)c(NCCCn2ccnc2)o1,-21%,-23,-10,.,?,26%
O=C1CCc2cc(S(=O)(=O)Nc3cccc(F)c3)ccc2N1,-17%,.,.,.,.,.
COC(=O)c1ccc(N2C(=O)CC(N3CCOCC3)C2=O)cc1 (stereo not drawn),-9%,-2,3,79µM*,11%,32%
CSc1cccc(NC(=S)N2CCC(N(C)C3CCCCC3)CC2)c1,-15%,-7,3,50µM*,-20%,4%
Brc1ccc(OCc2nc(-c3ccccn3)n[nH]2)cc1,40µM*,-93*,-91*,44%,28µM*,30%
O=[N+]([O-])c1cccc(S(=O)(=O)N2CCN(c3nc(-c4ccccc4)nc4ccccc34)CC2)c1,-15%,.,.,.,.,2%
NS(=O)(=O)c1ccc(CCNC(=O)CNCCc2ccccc2)cc1,25µM*,8,8,50µM*,50µM*,?
CCCc1cc(=O)[nH]c(SCC(=O)c2cc(C)n(C)c2C)n1,-32%,-1,-4,50µM*,-35%,17%
CCOC(=O)N1CCN(c2c(NCCCN(CC)c3cccc(C)c3)c(=O)c2=O)CC1,-24%,-9,-19,14µM*,1%,-17%
CNC(=O)c1c(NC(=O)CCS(=O)(=O)c2ccc(F)cc2)sc(C)c1C,-19%,0,10,-20%,8%,16%
COC(=O)c1sc(N2C(=O)C(O)=C(C(=O)c3ccc(C)o3)C2c2ccc(F)cc2)nc1C (stereo not drawn),-36%,14,-1,13µM*,-5%,5%
CC(C)c1nc2ccc(Br)cn2c1NC1CCCC1,-8%,13,-3,45µM*,?,42%
CCOc1ccc(CCNC(=O)c2cc(C)nc3c2c(C)nn3-c2cccc(F)c2)cc1,-3%,.,.,-1%[59 µM],15%[57.1 µM],8%
Oc1ccc(Nc2ccc3ccccc3c2)cc1,40µM*,-4,?,.,.,?
Oc1ccc(Br)cc1/C=N/n1c(COc2ccccc2)n[nH]c1=S,?,-9,-3,28µM*,-9%,?
CC(C)c1ccc(C2N3CC4(C)CN2CC(c2ccccc2)(C3)C4=O)cc1 (stereo not drawn),-19%,.,.,-37%[59 µM],-4%,14%
SMILES,JMJD2A Tudor,CtBP-E1A inh,Six1-Eya2 inh,G9a inh,BAZ2B block,HP1b binding inh
CN(CC(=O)Nc1cccc(F)c1)C(=O)c1ccc(N2C(=O)c3ccccc3C2=O)cc1,-6%,27,-18,5%[12.7 µM],0%,31%
CCOC(=O)c1[nH]c(C)c(CCC(=O)Nc2ccc(C(C)=O)cc2)c1C,-28%,.,.,1%[59 µM],-22%,13%[57 µM]
Oc1ccc(CNc2ccc(F)cc2)c2cccnc12,56µM*,-90*,-90*,1.6µM*,25µM*,-25%
CCc1ccccc1NC(=O)c1ncoc1-c1ccco1,-6%,.,.,5%[59 µM],-10%,21%
CCC(=O)NC(c1cccc([N+](=O)[O-])c1)c1c(OC(C)=O)ccc2ccccc12 (stereo not drawn),-12%,-3,-10,?,3%,22%
CCCC(c1nnnn1Cc1ccco1)N1CCN(c2ccccc2)CC1 (stereo not drawn),-16%,0,-4,?,56µM*,16%
Cc1cc(C(F)(F)F)c2c(N)c(C(=O)Nc3c(Cl)cccc3Cl)sc2n1,52%,.,.,32%[59 µM],48%,101%
CCOC(=O)c1c(C)[nH]c(CCC(=O)Nc2cc(C)ccc2OC)c1C,-24%,.,.,-7%[59 µM],-27%,14%[57 µM]
COc1cc(CN2CCN(Cc3ccc(SC)cc3)CC2)cc(OC)c1O,0.89µM*,-7,7,7.9µM*,50µM*,25µM*
O=C(O)CCN1CCc2ccccc2C1c1ccncc1 (stereo not drawn),-6%,.,12,50µM*,-25%,46%
O=C(Nc1cccc(S(=O)(=O)NC2=NCCCCC2)c1)c1ccc(Cl)cc1,-3%,-10,-23,50µM*,26%,35%
CCc1nc2c(OCc3cc(Cl)cc(Cl)c3)cccn2c1N(C)C(=O)c1cccc(OC)c1,.,0,-7,.,.,.
CC(C)c1ccc(S(=O)(=O)N2CCN(CC(=O)c3ccc(O)c(O)c3)CC2)cc1,.,.,.,8.9µM*,40µM*,.
Cc1ccccc1Nc1nc(N)nc(COC(=O)c2c(C)noc2C)n1,-8%,3,-1,.,.,21%[57 µM]
CC(/C=C1\SC(=S)N(CCC(=O)Nc2ccc(O)cc2)C1=O)=C\c1ccccc1,?,-6,-7,-13%,-35%,-11%
CCCCOc1ccc(Cn2c(=O)sc3ccccc32)cc1OC,68%,.,.,90%[59 µM],95%,102%
